# The campaign covered roughly 330,000 compounds. About 20 (0.006%) were called active. Not shown: some 1% with an inconclusive outcome. Calls follow the shape of the dose curve; as a rule, active = well fitted inhibition curve with a large enough effect; inconclusive = small, poorly fitted or top-dose-only effect, or effect the other way; inactive = flat fitted curve, though single readings scatter. Shown is part of a subset that was picked to be rich in actives.
# Target: Protein phosphatase EYA2 (Homo sapiens) (UniProt O00167)
# Test: qHTS Assay for Inhibitors of the Phosphatase Activity of Eya2
# Conditions: recombinant Eya2, OMFP fluorescence dephosphorylation (OMFP is methylfluorescein phosphate); series mostly up to 76.9 µM; activity, negative = inhibition: at the top concentration
# From the text: The Eya family of proteins are essential co-activators of the Six1 transcription factor. Six1 is a developmental gene that is abnormally re-expressed in a large percentage of breast cancers. This over-expression plays a causal role in the initiation and metastatic development of breast cancers. The Eya family of proteins was also found to contain a unique HAD phosphatase domain with protein tyrosine phosphatase activity which can potentially play a role in Six1-mediated breast tumorigenesis. […] We have developed and optimized a 1536 well fluorescence-based HTS assay targeting the phosphatase activity of Eya2. Inhibitors found against Eya2 could serve as potential therapeutic tools to inhibit Six1-mediated breast tumorigenesis and to increase the efficiency of radiation and certain chemo therapy. These inhibitors could also be used as chemical probes to study the function of Eya2's phosphatase activity and its role in Six1-mediated breast tumorigenesis.
# The Eya2 enzyme was kindly provided by the laboratory of Dr. Rui Zhao. The 3-O-methyl-fluorescein phosphate (OMFP) substrate and all buffer reagents were purchased from Sigma Aldrich. qHTS Assay Setup: 1. Buffer- 50 mM HEPES pH 7.5, 50 mM NaCl, 5 uM MgCl2, 0.05% BSA, 1 mM DTT. 2. OMFP Stock- 10 mM solution prepared in 100% DMSO and stored in single use aliquots at -20C. Assay Procedure- 1. Dispense 1.5 ul per well of Eya2 at 0.2 uM in black medium binding 1536 well Greiner plate 2. Transfer 23 nl of compound and control compound (EGTA) to plate 3. Incubate at ambient for 10 minutes 4. Dispense 1.5 ul per well of OMFP at 50 uM 5. Incubate at ambient for 10 minutes 6. Read on ViewLux using Excitation = 485 nm, Emission = 525 nm
# % is scaled to controls: 0 for no effect and ±100 for the full control effect; potency is read from the fitted curve at half-maximal effect.
# Sequence of Protein phosphatase EYA2 (Homo sapiens) (O00167 whole entry, looked up): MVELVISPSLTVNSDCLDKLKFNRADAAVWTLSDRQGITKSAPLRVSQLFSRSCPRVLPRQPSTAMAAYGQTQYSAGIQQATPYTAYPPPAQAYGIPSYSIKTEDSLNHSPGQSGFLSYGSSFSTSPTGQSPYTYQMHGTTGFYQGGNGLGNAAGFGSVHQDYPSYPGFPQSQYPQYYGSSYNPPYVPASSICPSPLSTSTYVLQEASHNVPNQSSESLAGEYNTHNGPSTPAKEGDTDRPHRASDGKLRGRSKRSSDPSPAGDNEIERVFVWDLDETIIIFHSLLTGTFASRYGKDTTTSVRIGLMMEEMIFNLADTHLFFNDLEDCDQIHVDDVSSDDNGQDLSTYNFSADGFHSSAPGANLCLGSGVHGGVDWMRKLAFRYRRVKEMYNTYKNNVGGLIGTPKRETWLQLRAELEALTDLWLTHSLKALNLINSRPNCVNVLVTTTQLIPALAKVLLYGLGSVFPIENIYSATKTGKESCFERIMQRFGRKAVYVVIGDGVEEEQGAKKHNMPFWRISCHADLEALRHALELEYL
SMILES,"activity, negative = inhibition",Potency
OCc1n[nH]c(CO)n1,-15% (inactive),
Cc1ccc(CC2C(=O)N(c3ccc(F)cc3)C(=O)C2C)cc1 (stereo not given),6.36% (inactive),
Cc1cccc(Nc2nnc(SCC(=O)c3c(N)n(C4CC4)c(=O)[nH]c3=O)s2)c1C,4.01% (inactive),
CCc1noc(C)c1C(=O)N1CCCSC1=Nc1ccccc1OC,-2.86% (inactive),
Nc1ncnc2c1c(I)cn2[C@@H]1C[C@H](N)[C@@H](O)[C@H]1O,-3.77% (inactive),
O=C(CSc1ccccc1F)NC1CCS(=O)(=O)C1 (stereo not given),-4.96% (inactive),
CCCCn1c(N)c(N(CC(C)C)C(=O)c2ccc(Br)o2)c(=O)[nH]c1=O,-5.18% (inactive),
C=CCC[C@@H](Cc1ccc(F)cc1)C(=O)OC[C@H](Cc1c[nH]c2ccccc12)NC(=O)[C@@H](CC=C)CC(=O)N(CCO)Cc1ccccc1,-1.4% (inactive),
O=C(OC1CCOC1=O)c1ccc(-c2nc3ccccc3s2)s1 (stereo not given),-34.3% (inactive),
COC(=O)[C@]1(Cc2ccccc2)N[C@H](CN(C)S(=O)(=O)c2ccc(OC(F)(F)F)cc2)[C@@H]2C(=O)N(Cc3ccccc3)C(=O)[C@@H]21,1.09% (inactive),
CN(C)/C(CN1CCCCC1)=C1\N=C(c2ccccc2)OC1=O,-3.09% (inactive),
N#CCSc1nc(-c2ccccc2)nc2ccc(F)cc12,-3.1% (inactive),
N#CCC(=O)NC(=O)NCC1CC1,0.0591% (inactive),
C#CCOCCOCCOCCNc1nc(N2CCN(C(=O)CCCCCCCCCCNC(=O)[C@H]([C@@H](C)CC)n3cc(CCCCN=C(N)N)nn3)CC2)nc(N2CCN(C(=O)CCCCCCCCCCNC(=O)[C@H](CO)n3cc(CCCSC)nn3)CC2)n1,,31.6 µM (active)
CCOc1cc(-c2noc(CCCC(=O)NC3CCCCC3)n2)ccc1OC,13.3% (inactive),
O=C(NCc1cc(C(F)(F)F)cc(C(F)(F)F)c1)C1CC(c2cccc(F)c2)=NO1 (stereo not given),-8.95% (inactive),
Cc1cc(C(F)F)nn1CC(=O)NC1CCCCCC1,-2.98% (inactive),
O=C(NCCCCO)C(F)(F)C(F)(F)C(F)(F)C(=O)NCCCCO,-6.32% (inactive),
COc1ccc(OCCCC(=O)Nc2cccc(S(=O)(=O)N3CCCCCC3)c2)cc1,4.7% (inactive),
Cc1cccc(C)c1NC(=S)N1CCCCCC1,-3.85% (inactive),
C=CCOc1ccc(C(=O)Nc2ccccc2C(=O)N2CCCC2)cc1,-9.4% (inactive),
COCc1cc(=O)[nH]c(SC)n1,-1.78% (inactive),
CSc1cccc(NC(=O)CN2C(=O)COc3ccc(S(=O)(=O)N4CCOCC4)cc32)c1,-9.82% (inactive),
CSc1ccccc1N1CCN(CCCCCC(=O)NC2CCCc3ccccc32)CC1 (stereo not given),-6.18% (inactive),
Cc1snc(SCc2c(F)cccc2Cl)c1C#N,3.84% (inactive),

SMILES,"activity, negative = inhibition",Potency
CCOc1ccc(CCNC(=O)COC(=O)c2ccc(F)c(S(=O)(=O)N3CCOCC3)c2)cc1OCC,1.23% (inactive),
CC(C)NC(=O)NCCCCCCS(C)=O (stereo not given),3.21% (inactive),
Cc1cc(=O)[nH]c(N/N=C/c2c(C)nn(-c3ccccc3Cl)c2Cl)n1,-26.3% (inactive),
CCC(CC)C(=O)Nc1ccc(S(=O)(=O)Nc2nccs2)cc1,-10.9% (inactive),
COc1ccc(CCc2nnc(CCC(=O)NCc3cnn(-c4ccccc4C)c3)o2)cc1,-10.2% (inactive),
Cn1c2ccc(F)cc2c2nnc(NN)nc21,-2.6% (inactive),
N#C/C(=C\N1CCOCC1)S(=O)(=O)c1ccc(Cl)cc1,1.29% (inactive),
CC(=O)/C(C)=N/O,3.95% (inactive),
Cc1c(C#N)c2ncn(CC#N)c(=O)c2n1-c1ccccc1,-8.63% (inactive),
O=S(=O)(c1ccc(Cl)cc1)c1nc(-c2ccccc2F)oc1NCCN1CCOCC1,-12.3% (inactive),
CCn1ccnc1CN(C)C(=O)c1ccc2nc(Cc3ccc(OC)cc3)oc2c1,-2.13% (inactive),
CCOc1ccc(NC(=O)C(C)N2C(=O)c3ccccc3C2=O)cc1 (stereo not given),-3.16% (inactive),
Cc1nnnn1/C(=C\c1ccccc1)C(=O)OCC(=O)N1CC2(C)CC1CC(C)(C)C2 (stereo not given),-9.54% (inactive),
CC1CC2C3CCC4=CC(=O)C=C[C@]4(C)[C@@]3(F)[C@@H](O)C[C@]2(C)[C@@]1(O)C(=O)CO (stereo not given in full),-0.431% (inactive),
CCOC(=O)C1CN(S(=O)(=O)c2ccc(F)cc2)C1,2.46% (inactive),
COn1c(=O)c(=O)n(OC)c2ccccc21,-1.64% (inactive),
Cc1ccc(NC(=O)CCNC(=O)c2ccc([N+](=O)[O-])cc2)cc1S(=O)(=O)N1CCOCC1,12.8% (inactive),
O=C(CNC(=O)OCc1ccccc1)Oc1cc2oc(=O)cc(-c3ccccc3)c2cc1Cl,-1.8% (inactive),
N=c1ccn(CC(=O)NC(N)=O)c2ccccc12,-0.642% (inactive),
CCOc1cc(/C=C2/N=C(c3ccc(C(C)(C)C)cc3)OC2=O)cc(Cl)c1OS(C)(=O)=O,6.4% (inactive),
O=S(=O)(Nc1ccccc1Cl)c1cccc2nsnc12,2.19% (inactive),
Cc1ccc(CCn2c3c(c4ccccc42)CN(C)CC3)cn1,-5% (inactive),
Cn1c(-c2ccc(F)cc2)cc2onc(-c3ccccc3Cl)c2c1=O,-4.03% (inactive),
CCc1cccc(C)c1N1C(=O)CN(Cc2ccccc2)C1=S,-6.41% (inactive),
Cc1cc(C)c(C)c(S(=O)(=O)N[C@@H](C)C(=O)OC(C)C(=O)NC(N)=O)c1C (stereo not given in full),11.7% (inactive),
